# The list is not random: actives were taken first. Their share in the collection is about 11%.
# AmpC detergent: AmpC beta-lactamase inhibition with detergent present. AmpC hydrolysis of nitrocefin, absorbance 480 nm, 0.01% Triton. Potency, µM (doses to about 114 µM), without a hit: at the highest dose activity change, negative = inhibition, usual class: inhibitors. 0.041% of 370,000 active. AID 485294;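 also: 0% = no-compound wells and -100% = no-enzyme wells; nearly all actives have a fitted effect of over 25% in size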
# Target sequence (P00811 whole entry, looked up): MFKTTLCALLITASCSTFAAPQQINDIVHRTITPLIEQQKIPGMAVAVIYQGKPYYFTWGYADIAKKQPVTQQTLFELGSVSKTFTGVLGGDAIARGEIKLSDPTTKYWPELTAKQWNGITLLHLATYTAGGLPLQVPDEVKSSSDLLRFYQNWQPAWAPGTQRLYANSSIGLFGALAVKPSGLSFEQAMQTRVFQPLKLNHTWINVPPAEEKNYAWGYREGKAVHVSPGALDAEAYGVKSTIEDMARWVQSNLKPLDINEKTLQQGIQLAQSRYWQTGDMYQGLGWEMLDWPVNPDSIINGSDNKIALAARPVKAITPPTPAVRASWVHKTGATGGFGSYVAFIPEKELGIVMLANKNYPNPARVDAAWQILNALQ
#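 AmpC (5.3 nM in the dispensed reagent) in 20 mM phosphate pH 7.0 with 0.01% (detergent screen) or 0.0001% Triton X-100 was preincubated with compounds for 15 min at room temperature. Nitrocefin was then added from an 800 uM solution, and hydrolysis was followed at 480 nm.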
# HCV inhibitor: blocks hepatitis C virus. Huh7.5.1 HCVcc-Cre infection, luciferase reporter, 44 h. Potency, µM (top dose mostly 41.8 µM), for the others: at the top dose activity change, negative = inhibition, usual class: inhibitors. 3.4% of 340,000 active
#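 Cells (1,000/well) were plated 4 h before compound, then infected with HCVcc-Cre virus (~0.5 moi). After 44 h further culture, infection was read as luciferase luminescence following a 15 min substrate incubation at room temperature.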
# Pf growth 96h: inhibits malaria parasite growth, 96 h; P. falciparum luciferase reporter growth, 96 h; Potency, µM (titrated, usually from 28.7 µM), inactives show top-dose activity change, negative = inhibition, usual class: inhibitors; 6.9% of 320,000 active; AID 504834
#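 Readout is luminescence from an integrated firefly luciferase in P. falciparum. Red cells, 2% hematocrit and 0.05% parasitemia final, were cultured with compound through two parasite generations (96 hours) at 37 C, 5% CO2.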
# Pf growth 48h: inhibits P. falciparum growth in the first generation, 48 h. P. falciparum luciferase growth in erythrocytes, 48 h. Potency, µM (doses to about 28.7 µM), without a hit: at the top dose activity change, negative = inhibition, hits mostly inhibitors. 5.9% of 310,000 active. AID 504832
#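 Erythrocytes infected with P. falciparum carrying an integrated firefly luciferase reporter (2% hematocrit, 0.1% parasitemia final) were exposed to compounds in RPMI 1640 with 0.5% Albumax at 37 C, 5% CO2. Growth inhibition was scored as reduced luminescence.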
# AmpC inh no detg: AmpC beta-lactamase inhibition without detergent. AID 485341. Potency, µM (doses to about 57.1 µM), inactives show at the top dose activity change, negative = inhibition, usual class: inhibitors. P00811. AmpC nitrocefin hydrolysis, absorbance 480 nm, 0.0001% Triton. 0.52% of 330,000 active;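 also: plate controls were no compound for no effect and no enzyme for full effect; nearly all actives have a fitted effect of over 20% in size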
#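 AmpC (5.3 nM in the dispensed reagent) in 20 mM phosphate pH 7.0 with 0.01% (detergent screen) or 0.0001% Triton X-100 was preincubated with compounds for 15 min at room temperature. Nitrocefin was then added from an 800 uM solution, and hydrolysis was followed at 480 nm.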
# AMA1-RON2 inh: AMA1-RON2 (P. falciparum) interaction inhibition; AlphaScreen AMA1-biotinylated RON2 peptide binding; Potency, µM (doses to about 58.2 µM), without a hit: top-dose activity change, negative = inhibition, most hits filed as inhibitors; 0.2% of 360,000 active;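 also: 0% = vehicle wells and -100% = peptide control; nearly all actives have a fitted effect of over 45% in size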
#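 AMA1 (3D7) with his tag at 25 nM final met compounds first, then biotinylated RON2 peptide at 25 nM; detection used donor plus acceptor beads, 10 µg/mL apiece, read by AlphaScreen after 30 min at room temperature.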
# * hit, by the source's call; ? = inconclusive; nt = no result given; [ ] = dose if it differs, or a comment. Calls follow the shape of the dose curve; as a rule, active = well fitted curve in the direction sought with a large enough effect; inconclusive = small, poorly fitted or top-dose-only effect, or another doubt; inactive = no such curve, though single readings can be large; an effect the other way counts as inactive or inconclusive. Unless noted, % is scaled to controls: 0 for no effect and ±100 for the full control effect; potency is read from the fitted curve at half-maximal effect.
SMILES,AmpC detergent,HCV inhibitor,Pf growth 96h,Pf growth 48h,AmpC inh no detg,AMA1-RON2 inh
CCOC(=O)c1sc(N2C(=O)c3oc4ccccc4c(=O)c3C2c2ccc(C(C)(C)C)cc2)nc1C (stereo unspecified),13%,nt,nt,nt,nt,nt
COc1cc2c(cc1OC)C1OC(c3ccsc3)(C2)Oc2cc(C)oc(=O)c21 (stereo unspecified),?,nt,1.7µM*,?,61%[11.4 µM],nt
CC1(C)CC(CCC(=O)Nc2ccc(S(N)(=O)=O)cc2)C(=O)O1 (stereo unspecified),-10%,15%,15%,19%,-6%,10%
CC(=O)N1CCCc2ccc(NC(=O)c3ccc(OC(C)C)cc3)cc21,4%,nt,nt,nt,nt,nt
CCN(CC)C(=O)CSc1nc2c(sc(=S)n2-c2ccccc2)c(=O)n1-c1ccc(OC)cc1OC,-4%,?,?,6.6µM*,-3%,-15%
O=C(N/N=C/c1ccccc1[N+](=O)[O-])c1ccc(CN2CCOCC2)cc1,?,-16%,9.3µM*,25%,-25%,?
CCCCn1nc(NC(=O)c2cccc(Cl)c2)c2cc3cccc(C)c3nc21,11%,nt,nt,nt,nt,nt
CCc1ccc(NC(=O)C(=O)NCCN2CCN(Cc3ccc([N+](=O)[O-])cc3)CC2)cc1,-2%,-21%,45%,26%,-4%,0%
COC(=O)C1=C(C)N=C2SC(C#N)=C(N)N2C1c1ccc(OCc2ccccc2)cc1 (stereo unspecified),-13%,?,12µM*,nt,?,-8%
O=[N+]([O-])c1ccc(Nc2c3ccccc3nc3ccccc23)cc1,?,-9%,64%,?,-32%,?
COC(=O)CCCC(=O)NC(C)c1cnn(-c2ccccc2C)c1C (stereo unspecified),9%,5%,13µM*,24%,-14%,-7%
CCC(CC)C(=O)Nc1ccc(C(=O)OCc2cc(=O)n3nc(C4CC4)sc3n2)cc1,-4%,nt,nt,nt,nt,nt
CCOC(=O)CN1C(c2ccc(O)cc2)Nc2ccc(Br)cc2C1c1ccccc1 (stereo unspecified),9%,-26%,3.3µM*,?,-31%,-25%
CC(Oc1ccc(F)cc1Br)c1nc2ccccc2c(=O)[nH]1 (stereo unspecified),?,-2%,?,9.3µM*,-25%,4%
O=C(Nc1ccccc1F)c1ccc2c(Cl)c3c(nc2c1)CCC3,-6%,nt,nt,nt,nt,nt
COc1ccc(-c2csc3ncnc(N4CCN(c5ccc(OC)cc5)CC4)c23)cc1,-3%,?,13µM*,?,-4%,?
CCn1c(=O)c(C(=O)Nc2ccc(C)cc2C)c(O)c2ccccc21,7%,10µM*,0%,2%,-14%,36%
Cc1ccc(N(C)S(=O)(=O)c2ccc3[nH]c(=O)ccc3c2)cc1,18%,nt,nt,nt,nt,nt
CCCC1(C(=O)OCC)NC(c2ccc(N(C)C)cc2)C2C(=O)N(c3ccccc3)C(=O)C21 (stereo unspecified),-4%,8%,nt,?,36%,8%
CC/C(=N\Nc1ccccc1[N+](=O)[O-])c1ccc(O)cc1,-2%,-30%,-10%,24%,-44%,16µM*
O=C(NCCc1ccc(F)cc1)C(=O)NCC(c1ccc2c(c1)OCO2)N1CCOCC1 (stereo unspecified),-2%,nt,nt,nt,nt,nt
CC1Cc2ccccc2N1S(=O)(=O)c1nnc(NC(=O)c2ccccc2Br)s1 (stereo unspecified),21%,nt,nt,nt,nt,nt
O=C(Cc1cccc2ccccc12)N/N=C/c1ccncc1,0%,-6%,10µM*,0%,-23%,28%
OCCCc1nc2n(n1)C(c1cccs1)C=C(c1ccccc1)N2 (stereo unspecified),1%,nt,2%,nt,-1%,nt
CCCn1cnc2scc(-c3ccc(OC)cc3)c2c1=O,0%,-5%,-12%,-13%,-18%,21%
SMILES,AmpC detergent,HCV inhibitor,Pf growth 96h,Pf growth 48h,AmpC inh no detg,AMA1-RON2 inh
Cc1ccc2nc(SCC(=O)Nc3cc(C(C)(C)C)nn3-c3ccccc3)[nH]c2c1,-1%,?,?,?,-11%,-15%
CCOC(=O)N1CCN(C(=O)c2cc(COc3ccc(F)cc3F)on2)CC1,-1%,-9%,?,5%,87%,0%
O=C(Nc1nonc1-c1ccc(Br)cc1)c1ccco1,15%,nt,nt,nt,nt,nt
COc1ccc(S(=O)(=O)N2CCN(C(=O)c3cc(-c4ccc(Br)cc4)n[nH]3)CC2)cc1OC,5%,?,?,9.3µM*,72%,23%
COc1ccccc1NC(=O)CC(c1cc(OC)c(OC)c(OC)c1)N1Cc2ccccc2C1=O (stereo unspecified),15%,nt,nt,nt,nt,nt
COc1ccc(C)cc1S(=O)(=O)N1c2ccc(C)cc2C2CN(C)CCC21 (stereo unspecified),?,?,10µM*,?,25%,1%
O=c1c(=O)n(-c2cccc(Cl)c2)ccn1Cc1cccc(F)c1,-7%,nt,nt,nt,nt,nt
Cc1cccc(OCC(=O)Nc2cc(S(=O)(=O)N3CCOCC3)ccc2N2CCCC2)c1C,8%,?,7.4µM*,4.1µM*,123%,-30%
COc1cc2nc(Nc3ccc(C)c(C)c3)nc(N)c2cc1OC,-7%,?,1%,0.52µM*,31%,-20%
COc1ccc([N+](=O)[O-])cc1Nc1c2ccccc2nc2ccccc12,-2%,?,17µM*,12µM*,0%,-1%
CCOc1ccccc1NC(=O)c1ccc2c(Cl)c3c(nc2c1)CCCC3,20%,nt,nt,nt,nt,nt
NC(=S)N/N=C/c1c[nH]c2ccc(OCc3ccccc3)cc12,4%,13µM*,?,?,-43%,65%
Cc1ccc(CN2C(=O)C(CC(C)C)Nc3ncnc(N4CCN(c5ccccn5)CC4)c32)cc1 (stereo unspecified),-10%,?,?,9.3µM*,38%,0%
COc1ccc(NC(=O)c2ccc(NC(=O)CCS(=O)(=O)c3cccs3)cc2)cc1Cl,17%,nt,nt,nt,nt,nt
Cc1ccc2oc(=O)n(CCCOc3ccccc3C)c2c1,8%,-3%,-1%,23%,1%,14%
Cc1cc(C(=O)CCl)c(C)n1CCc1ccccc1,9%,8.9µM*,-26%,-13%,-5%[11.4 µM],?
COc1cc(CN(C)CC2CCCN(CCc3ccc(F)cc3)C2)c(Cl)cc1O (stereo unspecified),-10%,?,?,12µM*,-20%,8%
Cc1ccc(N(C(=O)c2cccc(C)c2)S(=O)(=O)c2ccc(Cl)cc2)cc1,6%,nt,nt,nt,nt,nt
CN(C)CCCn1cnc2c(c1=N)C(c1ccccc1)c1ccc3ccccc3c1O2 (stereo unspecified),-3%,8.9µM*,2.1µM*,1.5µM*,201%,0%
O=C(COc1ccc(F)cc1Cl)Nc1cccc(S(=O)(=O)N2CCCC2)c1,-13%,10µM*,?,?,-24%,0%

# Assay outcomes from PubChem.
